Hits are enriched below; roughly 1% of the tested compounds scored in any of these assays.
RECQ1 inh: blocks DNA unwinding by human RECQ1; P46063; RECQ1 DNA unwinding, red fluorescence kinetic read; Potency, µM (doses to about 57.3 µM), hits mostly inhibitors; 240,000 tested, 0.54% active; AID 2549; note: nearly all actives have a fitted effect of over 30% in size
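50 nM RECQ1T1 preincubated 15 min with compound in Tris pH 8.0 buffer with MgCl2, DTT, Tween-20 and 2.5 ug/ml poly(dI-dC); started with 200 nM TAMRA/BHQ-2 forked duplex and 2 mM ATP. Unwinding read as fluorescence (525/598 nm), two reads 2 h apart.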
APE1 inh: inhibitors of human APE1 endonuclease | 350,000 tested, 0.35% active | AID 2517 | recombinant APE1, TAMRA/BHQ-2 abasic DNA cleavage fluorescence | Potency, µM (top dose mostly 65.8 µM), hits mostly inhibitors | P27695; note: nearly all actives have a fitted effect of over 55% in size
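Readout is kinetic fluorescence (ex 525, em 598 nm) from cleavage of 50 nM TAMRA/BHQ-2 THF abasic duplex by 0.75 nM APE1, compound added 15 min beforehand at RT.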
WRN helicase inh: inhibitors of human WRN helicase | Q14191 | 360,000 tested, 0.46% active | Potency, µM (series often up to 114 µM), hits mostly inhibitors | WRN helicase unwinding, fluorescent forked duplex, kinetic; note: nearly all actives have a fitted effect of over 55% in size
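Primary qHTS, 1536-well format. 20 nM WRN + compound, 15 min RT; start with 100 nM forked fluorophore/quencher duplex, 2 mM ATP (final); kinetic read ex 525/em 598 nm.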
BLM inh: blocks DNA unwinding by human BLM helicase | Potency, µM (series often up to 56.1 µM), most hits filed as inhibitors | 350,000 tested, 0.2% active | P54132 | recombinant BLM DNA unwinding, fluorescence dequenching; note: nearly all actives have a fitted effect of over 35% in size
FEN1 inhibitor: inhibitors of human flap endonuclease 1. Recombinant FEN1 flap cleavage, fluorescence, 15 min. 390,000 tested, 0.35% active. Potency, µM (doses to about 114 µM), hits mostly inhibitors. P39748. AID 588795; note: nearly all actives have a fitted effect of over 65% in size
Target sequence (P39748 whole entry, looked up): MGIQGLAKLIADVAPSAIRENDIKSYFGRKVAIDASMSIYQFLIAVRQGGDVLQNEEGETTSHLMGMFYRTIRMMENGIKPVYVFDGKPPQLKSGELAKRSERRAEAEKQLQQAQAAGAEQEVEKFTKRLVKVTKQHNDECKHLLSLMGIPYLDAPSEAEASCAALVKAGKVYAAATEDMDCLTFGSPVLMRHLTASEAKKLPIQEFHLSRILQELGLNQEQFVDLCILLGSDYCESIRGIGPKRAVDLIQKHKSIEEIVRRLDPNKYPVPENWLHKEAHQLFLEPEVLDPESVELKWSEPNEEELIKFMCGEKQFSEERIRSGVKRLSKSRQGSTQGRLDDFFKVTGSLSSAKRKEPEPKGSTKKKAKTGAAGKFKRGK
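Compounds are tested as a concentration series against 10 nM FEN1; after a 15 min room-temperature preincubation, 50 nM substrate starts cleavage, with plate reads at 0 and 15 min. Normalized responses are fitted by a Hill equation.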
L3MBTL1 inh: L3MBTL1 (human) inhibition; 230,000 tested, 0.66% active; AID 485360; Potency, µM (series often up to 57.1 µM), usual class: inhibitors; AlphaScreen L3MBTL1–H3K9me1 peptide binding; Q9Y468; note: nearly all actives have a fitted effect of over 60% in size
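First, the protein-peptide complex forms for 30 min at room temperature (L3MBTL1 50 nM, biotinylated H3K9me1 peptide 75 nM). Next, compounds are pin-transferred and incubated 30 min. Finally, AlphaScreen beads are added and read after 30 min.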
Each line names hits and unclear results; the compound was inactive in the other large screens. Calls come from the whole dose curve; as a rule, active = well fitted curve in the direction sought with a large enough effect; inconclusive = small, poorly fitted or top-dose-only effect, or another doubt; inactive = no such curve, though single readings can be large; an effect the other way counts as inactive or inconclusive.

O=C(N/N=C/c1cccc2cccnc12)c1ccccc1O	L3MBTL1 inh 6.3µM
N#Cc1cccc(N=c2ssnc2Cl)c1	WRN helicase inh 25µM
O=C(O)CCc1nn2c3ccccc3n(Cc3ccccc3)c2nc1=O	none
CCN1C(=O)/C(=C\c2ccc(-c3cccc(C(=O)OC)c3)o2)SC1=Nc1ccc(C(=O)O)cc1	APE1 inh inconclusive (no result: RECQ1 inh, WRN helicase inh, FEN1 inhibitor)
O=[N+]([O-])c1ccccc1NC(=S)N/N=C/c1ccc(O)c(O)c1	RECQ1 inh inconclusive, APE1 inh inconclusive, WRN helicase inh 11µM, L3MBTL1 inh inconclusive
O=C1/C(=C\c2ccco2)SC(=S)N1C1CCS(=O)(=O)C1 (stereo not given)	RECQ1 inh inconclusive, APE1 inh 20µM, L3MBTL1 inh inconclusive
Cc1cc2nc(-c3ccc(SCC(=O)N4CCN(C(=O)c5ccco5)CC4)nc3)[nH]c2cc1C	WRN helicase inh inconclusive, L3MBTL1 inh 32µM
CCOC(=O)c1cc(-c2ccccc2)sc1NC(=O)CN1C(=O)NC(CC)(c2ccccc2)C1=O (stereo not given)	none (no result: L3MBTL1 inh)
COc1cc(C(=O)N2CCCC(c3cc(C(=O)NCc4ccccc4)no3)C2)cc(OC)c1C (stereo not given)	none (no result: RECQ1 inh, APE1 inh, BLM inh, FEN1 inhibitor, L3MBTL1 inh)
Cc1ccccc1/C=N/n1c(-c2cc(-c3ccccc3)n[nH]2)n[nH]c1=S	none (no result: L3MBTL1 inh)
Nc1ccc(N=Nc2ccccc2)c2ccccc12	L3MBTL1 inh 32µM
Clc1nssc1=Nc1nncs1	FEN1 inhibitor inconclusive (no result: RECQ1 inh, BLM inh)
CCCCCCCCCCCCCCOc1ccc(C(=O)O)o1	APE1 inh 25µM (no result: WRN helicase inh, FEN1 inhibitor, L3MBTL1 inh)
Nn1c(SCc2c(F)cccc2F)nnc1-c1ccccn1	L3MBTL1 inh 20µM
CCN(C(=O)C(C)N1C(=O)/C(=C/c2ccco2)SC1=S)C1CCS(=O)(=O)C1 (stereo not given)	WRN helicase inh 50µM, FEN1 inhibitor inconclusive (no result: RECQ1 inh, L3MBTL1 inh)
CCOc1ccc(/C=C/C2=Cc3c(sc(NC(=O)CSc4n[nH]c(N)n4)c3C#N)C(C)(C)C2)cc1	RECQ1 inh inconclusive, WRN helicase inh 45µM
COc1ccc(N(Cc2cccs2)C(=O)c2ccco2)cc1	none (no result: RECQ1 inh, APE1 inh, WRN helicase inh, L3MBTL1 inh)
CC(=O)Cn1c2ccccc2n2nc(CCC(=O)O)c(=O)nc12	none
O=C1C=C(Nc2cccc3cccnc23)c2ccccc2C1=O	BLM inh inconclusive, FEN1 inhibitor 50µM, L3MBTL1 inh inconclusive (no result: RECQ1 inh)
O=C(O)c1cccc(-c2ccc(/C=C3/SC(=Nc4ccccc4)N(Cc4cccnc4)C3=O)o2)c1	APE1 inh 7.5µM, WRN helicase inh inconclusive, FEN1 inhibitor inconclusive (no result: RECQ1 inh, L3MBTL1 inh)
C/C(=N/NC(=O)CSc1nc2ccccc2s1)c1ccncc1	none
COc1cc(/C=C2/SC(=Nc3ccc(O)cc3)NC2=O)cc(OC)c1O	APE1 inh inconclusive, L3MBTL1 inh inconclusive
Cc1cc(C)c(NC(=O)CSc2nnc(-c3ccccn3)n2N)c(Cl)c1	L3MBTL1 inh 28µM
CN(C)CCCN1C(=O)c2cccc3c(Br)ccc(c23)C1=O	FEN1 inhibitor 18µM (no result: L3MBTL1 inh)
CCOC(=O)C1=C(CN2CCN(c3cc(C)ccc3C)CC2)NC(=O)NC1c1ccc(Cl)cc1 (stereo not given)	none (no result: RECQ1 inh, APE1 inh, WRN helicase inh, L3MBTL1 inh)
COc1cc(N=c2ssnc2Cl)cc(OC)c1	WRN helicase inh 50µM
O=C1Nc2cc3c(cc2C1=O)sc1ccccc13	WRN helicase inh 45µM, FEN1 inhibitor inconclusive, L3MBTL1 inh inconclusive
COc1ccc(NC(=O)CSc2nnc(-c3ccccn3)n2N)cc1Cl	L3MBTL1 inh inconclusive
c1coc(CNc2nc(-c3cccs3)cs2)c1	L3MBTL1 inh 28µM
Clc1nssc1=Nc1ccc(Br)cc1	WRN helicase inh 40µM (no result: L3MBTL1 inh)
Cc1ccc(C)c(S(=O)(=O)Nc2cc(SCC(=O)O)c(O)c3ccccc23)c1	WRN helicase inh 18µM, BLM inh 16µM, FEN1 inhibitor 56µM, L3MBTL1 inh inconclusive
CCOC(=O)c1c(CSc2ccccc2)n(C)c2cc(Br)c(OC)c(O)c12	none (no result: RECQ1 inh)
COc1ccc(OC)c(CN2CCN(C(=O)c3ccc(S(=O)(=O)N4CCCCCC4)cc3)CC2)c1	none (no result: RECQ1 inh, APE1 inh, BLM inh, FEN1 inhibitor, L3MBTL1 inh)
Clc1ccc(N=c2ssnc2Cl)nc1	FEN1 inhibitor inconclusive, L3MBTL1 inh inconclusive
Cc1ccc(O)c(NC(=O)CSc2n[nH]c(-c3ccccc3)n2)c1	none (no result: RECQ1 inh, L3MBTL1 inh)
CC(C)(C)C1CCN2CCCC(c3ccccc3)(C1)C2=O (stereo not given)	none (no result: RECQ1 inh, APE1 inh, BLM inh, FEN1 inhibitor, L3MBTL1 inh)
CCc1cccc(C)c1NC(=O)C1CCN(S(=O)(=O)c2cccc3nonc23)CC1	FEN1 inhibitor 89µM (no result: RECQ1 inh, APE1 inh, WRN helicase inh, L3MBTL1 inh)

High-throughput results from PubChem BioAssay.
